PubChem BioAssay AID590 (National Center for Advancing Translational Sciences (NCATS), 2007)
In all, about 59,000 compounds went through this assay and about 6,500 (11%) were called active. Roughly 15% stayed inconclusive and do not appear here. No stated cut-off is given here; in the data, active means max dye-equivalent concentration above about 10 nM; inconclusive means mostly about 1.1 nM to 9.6 nM; inactive means weaker than that. Shown is part of a subset that was picked to be rich in actives.

Assay: qHTS Assay for Spectroscopic Profiling in A350 Spectral Region
Conditions: Compound autofluorescence, 340/450 nm, Alexa 350 dye-equivalents; hits give high values

SMILES	max dye-equivalent concentration
C[C@@H](Nc1nc(-c2ccccc2)nc2c1oc1ccccc12)C(=O)O	inactive
CCCCn1c(SCC(=O)NCC2CCCO2)nc2ccc(N3CCOCC3)cc2c1=O (centres undefined)	71 nM (active)
O=C(CCC(=O)N1CCN(S(=O)(=O)c2ccccc2)CC1)NC1CCCc2ccccc21 (centres undefined)	inactive
CN1C(C)(C)CC(NC(=O)CCC(=O)NC2CC(C)(C)N(C)C(C)(C)C2)CC1(C)C	inactive
CCC(=O)Nc1cccc(NC(=O)c2cccnc2)c1	inactive
COc1ccccc1CNc1nc(-c2c(C)noc2C)nc2ccccc12	inactive
COc1ccc(C2C(C(=O)Nc3ccccc3OC)=C(C)Nc3nnnn32)c(OC)c1 (centres undefined)	inactive
N=c1n(Cc2ccc(Cl)cc2)c2ccccc2n1CC(O)c1ccco1 (centres undefined)	11 nM (active)
Cc1nnc2sc(-c3ccco3)nn12	inactive
COc1ccccc1N1CCN(Cc2nnnn2CCc2ccccc2)CC1	inactive
CCCCc1cc(=O)oc2cc(C)cc(OCc3nn[nH]n3)c12	77 nM (active)
Cc1ccc2c(c1)c1ncnc(N3CCc4ccccc4C3)c1n2C	140 nM (active)
CCn1cc(C(=O)N2CCN(Cc3ccc4c(c3)OCO4)CC2)c2cc(OC)c(OC)cc2c1=O	inactive
COCC(=O)N1CCC2(CCCN(c3ccccc3)C2)CC1	inactive
Cc1ccccc1OCCC(=O)Nc1c(C)n(C)n(-c2ccccc2)c1=O	inactive
COc1ccc(-c2csc(N3CCN(Cc4ccc5c(c4)OCO5)CC3)n2)cc1	inactive
COc1ccccc1NC(=O)CSc1nnc(Cn2nnc(-c3ccccc3)n2)n1-c1ccccc1	inactive
O=C(CSc1nnc(-c2ccccn2)n1-c1ccccc1)Nc1ccc2c(c1)OCO2	inactive
CN(Cc1ccco1)c1cc(-c2ccccc2C(F)(F)F)ncn1	inactive
CN(C)C(=O)c1ccc(-c2cncnc2Nc2ccccc2)cc1	inactive
COC(=O)c1ccc(C2NC(=O)NC(C)=C2C(=O)N(C)C)cc1 (centres undefined)	inactive
OCCCNCc1ccccn1	inactive
CCN(CC)c1ccc(C(=O)OCC(=O)c2ccco2)cc1	inactive

SMILES	max dye-equivalent concentration
COc1cccc(Cn2c(=O)cnc3cncnc32)c1	inactive
CNC(=O)CSc1nnnn1-c1ccc(C)cc1C	inactive
c1coc(-c2nc3nc4ccccc4n3nc2-c2ccco2)c1	inactive
CCC(=O)Nc1ccc(C(=O)Nc2ccc3c(c2)C(=O)N(CC2CCCO2)C3=O)cc1 (centres undefined)	150 nM (active)
O=C(c1csnn1)N1CCC2(CCN(Cc3nccs3)CC2)CC1	inactive
O=c1[nH]c(-c2cccs2)nc2ccccc12	inactive
CCc1ccc(-c2nnn(Cc3nc4ccccc4s3)n2)cc1	inactive
COc1ccc(-c2ccc(-c3noc(-c4ccncc4)n3)c(OC)n2)cc1	24 nM (active)
Cn1c(=S)c2[nH]c(SCCCc3ccccc3)nc2n(C)c1=O	12 nM (active)
Cc1csc(NC(=O)C2CCCN2C(=O)OCC(C)C)n1 (centres undefined)	inactive
COc1ccc(C(=O)CSc2nnc(COc3ccccc3)n2Cc2ccco2)cc1	inactive
O=C(Cn1c(=O)n(Cc2ccco2)c(=O)c2ccccc21)NCC1CCCO1 (centres undefined)	inactive
Cc1nc2cnc(Oc3cccc(Cl)c3)nc2n(C2CC2)c1=O	inactive
N#Cc1c2c(c(-c3ccccc3)[nH]c1=O)CCCC2	20 nM (active)
CN1C(=O)c2ccc(NC(=O)c3c(F)c(F)c(F)c(F)c3F)cc2C1=O	110 nM (active)
O=C(OCCN1CCOCC1)C1(c2ccccc2)CCCCC1	inactive
O=C1CC(c2ccccc2)C(=O)N1c1cccc(O)c1 (centres undefined)	inactive
Cc1cccc(CNc2ccnc(-c3cccnc3)n2)c1	inactive
O=C(NCCCNC(=O)NC1CCCCC1)NC1CCCCC1	inactive
COc1ccccc1CNC(=O)C1CCN(c2nc3ccccc3o2)CC1	inactive
COC(=O)c1sc(=S)n(-c2ccccc2)c1N	inactive
CCOC(=O)C1=C(CNC2CCCCC2)NC(=O)NC1c1cc(C)ccc1C (centres undefined)	inactive
Cc1c(NC(=O)C(C)OC(=O)c2cc3c4ccccc4n(C)c3s2)c(=O)n(-c2ccccc2)n1C (centres undefined)	170 nM (active)

SMILES	max dye-equivalent concentration
Cc1cc(C)n(-c2nc(SCC(=O)N3CCCC3)c3c4c(sc3n2)CCCC4)n1	inactive
CCn1nc(NC(=O)c2ccco2)c2cc3ccc(C)cc3nc21	86 nM (active)
COC(=O)c1cccc(NC(=O)CN2CCC(NC(=O)c3cc(OC)c(OC)c(OC)c3)CC2)c1	inactive
O=C(CCCn1c(=O)oc2ccccc21)Nc1cccnc1	inactive
N=c1c2c3c(sc2ncn1N)CCCCC3	inactive
CCOC(=O)c1c(NC(=O)CCC(=O)NCc2ccco2)sc2c1CCCC2	inactive
CC(NC(=O)CSc1nc2c(cc1C#N)CN(C)CC2)c1ccccc1 (centres undefined)	26 nM (active)
CCN(Cc1ccncc1)C(=O)[C@@H](CO)c1ccccc1	inactive
Cn1nnc2cc(C(=O)NCCC3=CCCCC3)ccc21	inactive
COC(=O)Cc1cc(=O)n(-c2nc3ccccc3s2)[nH]1	inactive
Cn1c(=O)[nH]c(=O)c2c1nc(N1CCCCCC1)n2CC(=O)c1ccccc1	inactive
CCOC(=O)N1CCN(C(=O)c2ccc(S(=O)(=O)c3ccc(C)cc3)c(NC(C)=O)c2)CC1	inactive
Cc1nc(Nc2ccc3c(c2)OCCO3)c2nnn(Cc3ccccc3Cl)c2n1	980 nM (active)
Cc1cccc2cc(C#N)c(N3CCCC3)nc12	37 nM (active)
CC[C@]1(O)CC2CN(CCc3c([nH]c4ccccc34)[C@@](C(=O)OC)(c3cc4c(cc3OC)N(C=O)[C@H]3[C@@](O)(C(=O)OC)[C@H](OC(C)=O)[C@]5(CC)C=CCN6CC[C@]43[C@@H]65)C2)C1 (some centres undefined)	inactive
COc1ccc2[nH]c(=O)c(CN(Cc3nnnn3CCc3ccccc3)CC3CCCO3)cc2c1 (centres undefined)	300 nM (active)
COc1ccc(-n2c(SCC(=O)Nc3ccc4c(c3)OCO4)nnc2C(C)N2CCCCC2)cc1 (centres undefined)	inactive
Cc1cccc(N2CCN(C(=O)C3CCN(S(=O)(=O)c4cnc[nH]4)CC3)CC2)c1C	inactive
Cc1ccc(S(=O)(=O)Nc2ccccc2CNc2c(C)n(C)n(-c3ccccc3)c2=O)cc1	inactive
CN1C(=O)C[C@H](c2ccccc2)C1=O	inactive
CCOC(=O)c1c(C)[nH]c(C)c1C(=O)CSc1nc(N)cc(N)n1	inactive
CCCSc1nc2c(c(=O)[nH]c(=O)n2C)n1CCc1ccccc1	inactive
CN1CCN(CC(O)COCc2ccc3c(c2)OCO3)CC1 (centres undefined)	inactive
